Sampled rows, rich in hits. Any-hit rate of the full collection: about 1.1%.
GALR2 blocker: blocks the human galanin receptor 2; GALR2-expressing cells, antagonist mode; inhibition, % at 4 µM; hit rate 0.39% among 140,000; AID 828; in the data active = inhibition above about 27%;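 note: cells stimulated with galanin 1-16 at roughly its EC80; 0% = agonist challenge control and 100% = basal control without agonist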
Target sequence (O43603 whole entry, looked up): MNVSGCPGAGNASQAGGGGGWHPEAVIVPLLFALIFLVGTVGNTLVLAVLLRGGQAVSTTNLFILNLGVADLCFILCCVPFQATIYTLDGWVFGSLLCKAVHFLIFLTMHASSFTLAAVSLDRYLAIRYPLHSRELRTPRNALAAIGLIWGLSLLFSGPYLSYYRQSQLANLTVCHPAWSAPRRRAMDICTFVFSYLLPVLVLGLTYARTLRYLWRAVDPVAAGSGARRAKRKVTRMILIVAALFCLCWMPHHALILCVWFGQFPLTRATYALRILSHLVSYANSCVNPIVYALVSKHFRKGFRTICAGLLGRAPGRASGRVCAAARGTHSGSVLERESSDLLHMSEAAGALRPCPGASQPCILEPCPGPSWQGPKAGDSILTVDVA
GALR2 ag: agonists of human galanin receptor 2 (GALR2) | activation, % (test concentration not listed) | GALR2-expressing cells, agonist activation read-out | AID 803 | hit rate 0.48% among 140,000 | O43603; in the data active = activation above about 5%, passing the limit was not always enough;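 note: 0% = vehicle buffer wells and 100% = reference agonist at full effect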
S1P2 antag: blocks the human S1P2 receptor; inhibition, % at 5 µM; O95136; AID 736; cell-based S1P2 antagonist assay, inhibition at 5 uM; hit rate 0.21% among 97,000; in the data active = inhibition above about 45%;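 note: CRE beta-lactamase reporter cells expressing human S1P2 stimulated with S1P; 0% = agonist at EC80 alone and 100% = agonist plus reference antagonist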
S1P2 ag: activates the human S1P2 receptor; O95136; S1P2-expressing cell line, agonist reporter read-out; activation, % at 4.5 µM; hit rate 0.46% among 97,000; in the data active = activation above about 16%;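 note: 0% = vehicle low control and 100% = maximal reference agonist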
Starred values were filed as active, the others as inactive.

Results for Cc1c(NC(=O)c2cc(-n3cnnc3)ccc2Cl)cccc1-c1nc2ccccc2o1 ?
GALR2 blocker: 11.0; GALR2 ag: -4.4; S1P2 antag: 55.7*; S1P2 ag: -5.1

How did O=C(NCC(=O)N1CCCC1C(=O)O)OC1CCCCC1 (stereo unspecified) do in these assays?
GALR2 blocker: 5.2; GALR2 ag: -2.8; S1P2 antag: 4.5; S1P2 ag: -5.9

What do the screens show for `O=C(NCc1ccco1)C1Cc2ccccc2CN1S(=O)(=O)c1ccccc1F` (stereo unspecified)?
GALR2 blocker: 2.5; GALR2 ag: -3.0; S1P2 antag: -2.7; S1P2 ag: -0.8

How did Cc1cc(C)n(CC(O)Cn2c3ccccc3c3ccccc32)n1 (stereo unspecified) do in these assays?
GALR2 blocker: 7.8; GALR2 ag: -0.9; S1P2 antag: -11.0; S1P2 ag: -4.0

How did Cc1nn(-c2ccccc2)c(Cl)c1/C=N/Nc1nc2ccccc2[nH]1 do in these assays?
GALR2 blocker: 12.6; GALR2 ag: 5.5*

Results for COc1ccc2cc(C(c3nnnn3C3CCCCC3)N3CCCCCC3)c3nnnn3c2c1 (stereo unspecified) ?
GALR2 blocker: -2.3; GALR2 ag: 13.1*; S1P2 antag: 10.8; S1P2 ag: -3.1

What do the screens show for `CCc1nc(SCc2cccnc2)c2c(=O)n(C)c(=O)n(C)c2n1`?
GALR2 blocker: -1.9; GALR2 ag: -0.8; S1P2 antag: -40.3; S1P2 ag: 17.1*

Results for CCN(Cc1nc2ccccc2c(=O)[nH]1)Cc1nc2cc(OC)c(OC)cc2c(=O)[nH]1 ?
GALR2 blocker: -9.3; GALR2 ag: -0.7; S1P2 antag: -63.3; S1P2 ag: 17.6*

How did CCOc1cc(N2CCOCC2)c(OCC)cc1NC(=O)c1cc(-c2ccco2)nc2ccccc12 do in these assays?
GALR2 blocker: 15.1; GALR2 ag: -0.1

Results for Cc1ccc(NC2=C/C(=N/S(=O)(=O)c3cccs3)c3ccccc3C2=O)cc1 ?
GALR2 blocker: 3.1; GALR2 ag: 2.3

Results for COC(=O)c1ccc(NC(=O)Nc2ccc(F)cc2)cc1 ?
GALR2 blocker: 16.0; GALR2 ag: -1.9

Results for Cc1cc2c(=O)n(CC(=O)N3CCN(c4ccc(F)cc4)CC3)cnc2s1 ?
GALR2 blocker: -11.6; GALR2 ag: -0.4; S1P2 antag: 15.6; S1P2 ag: 31.1*

Results for Cc1ccc(S(=O)(=O)Nc2cc(-c3nn(C)c(=O)c4ccccc34)ccc2N2CCOCC2)cc1 ?
GALR2 blocker: 1.1; GALR2 ag: -1.5; S1P2 antag: -47.5; S1P2 ag: 16.6*

Results for O=C1SC(c2ccccc2)=N/C1=C/c1ccco1 ?
GALR2 blocker: -17.8; GALR2 ag: -0.7; S1P2 antag: 22.5; S1P2 ag: 58.7*

How did COc1cc2c(cc1OC)C1=C(C#N)CCC(=O)N1CC2 do in these assays?
GALR2 blocker: -22.4; GALR2 ag: 0.3; S1P2 antag: -27.0; S1P2 ag: 62.2*

How did O=C(NCCc1cccs1)C1CC(c2c(Cl)cccc2Cl)=NO1 (stereo unspecified) do in these assays?
GALR2 blocker: -5.5; GALR2 ag: -2.5; S1P2 antag: 7.1; S1P2 ag: -1.9

What do the screens show for `N#CC1=C(N)OC2=C(CCc3ccccc32)C1c1ccccc1` (stereo unspecified)?
GALR2 blocker: -0.8; GALR2 ag: 5.0*

What do the screens show for `O=C(NCCC(=O)N1CCN(c2ncccn2)CC1)c1ccccc1Cl`?
GALR2 blocker: -16.3; GALR2 ag: -1.6; S1P2 antag: -3.6; S1P2 ag: -2.1

What do the screens show for `CCN1C(=O)C(CC(=O)Nc2ccc(OC)cc2)N(Cc2ccc3c(c2)OCO3)C1=S` (stereo unspecified)?
GALR2 blocker: -5.1; GALR2 ag: -0.5

What do the screens show for `CCOCCCNc1nc(=S)[nH]c2cc(OC)c(OC)cc12`?
GALR2 blocker: 3.8; GALR2 ag: -1.5; S1P2 antag: 27.2; S1P2 ag: 448.9*

How did COC(=O)C1CCN(C(=O)COC(=O)CC(NC(C)=O)c2ccccc2)CC1 (stereo unspecified) do in these assays?
GALR2 blocker: 0.6; GALR2 ag: -1.3; S1P2 antag: -3.8; S1P2 ag: -0.5

Results for Cc1cc(Nc2ccc(C)c(Br)c2)n2nc(C)nc2n1 ?
GALR2 blocker: 10.8; GALR2 ag: -0.4

Results for O=C(CSc1nnc2ccccn12)Nc1cccc(-c2nc3ccccc3s2)c1 ?
GALR2 blocker: 9.6; GALR2 ag: 5.7*

How did Cc1cc(C(=O)CN2C(=O)NC(C)(c3cccc(Br)c3)C2=O)c(C)n1Cc1ccco1 (stereo unspecified) do in these assays?
GALR2 blocker: -3.6; GALR2 ag: -1.0; S1P2 antag: -11.3; S1P2 ag: 36.1*

What do the screens show for `O=C(O)c1cccc2cccnc12`?
GALR2 blocker: 6.9; GALR2 ag: -2.6; S1P2 antag: 16.6; S1P2 ag: -4.0

Results for Cc1ccccc1Nc1nc(N)nc(COC(=O)c2cccc(S(=O)(=O)NCc3ccccc3)c2)n1 ?
GALR2 blocker: -6.4; GALR2 ag: 5.0*

Screening results as filed in PubChem.
